Experimental findings from the supplement of paper PMC11219838 are described below.

A number with no mark means an inactive call.

The test system of this experiment is Caenorhabditis elegans L1 (N2). Put plainly: survival and reproduction score of C. elegans L1 (0: 0-10 living worms, 1: 11-20, 2: 21-50, 3: >50, 4: overgrown) (score 0-4); higher = more worms, less nematicidal, active = 1 or less; extreme values may be limits of the assay. To be noted: 60 µM; 6 days; temperature: 20 °C. The procedure, abridged:
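Each 96-well well received about 20 synchronized N2 L1 worms of C. elegans, E. coli HB101 and liquid NGM, plus compound pinned to 60 µM final (0.6% v/v DMSO). Sealed plates were incubated with shaking at 200 rpm, 20 °C, for 6 days. Survival and reproduction were rated under a dissection microscope as an ordinal score of living worms per well, averaged across biological replicates. The scale spanned 0 (0–10 worms) to 4 (overgrown, starved), and there were two replicates.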
As for `O=C(CSc1nnc(-c2ccc(Br)cc2)o1)OCc1ccccc1`, the “survival and reproduction score” value was 4.
As to `O=C(CSc1nnc(-c2ccccc2Cl)o1)NCc1ccco1`, the “survival and reproduction score” value is 4.
In the case of `N#Cc1ccccc1CSc1nnc(-c2ccncc2)o1`, the “survival and reproduction score” value is 4.
The figure for `O=C(c1ccccc1-c1nc(-c2ccc(Cl)cc2)no1)N1CCCCC1` is 4; for `COc1cccc(-c2noc(COc3ccc(C)c(C)c3)n2)c1` it is 4; for `CCOc1nc(C)ccc1-c1noc(-c2ccccc2F)n1` it is 4.
Take `Clc1ccc(-c2nc(-c3ccncc3)no2)c(Cl)c1`: the “survival and reproduction score” value was 2.
The figure for `Ic1ccccc1-c1nc(-c2cccnc2)no1` is 3.5; for `Cc1ccc(-c2nc(-c3cccnc3)no2)c(C)c1` it is 0 (active); for `Cc1cccc(-c2noc(-c3ccc(Br)cc3)n2)c1` it is 4.
For the molecule `COc1ccccc1NC(=O)CSc1nnc(-c2ccc(Cl)cc2)o1`, the “survival and reproduction score” value is 4.
The figure for `COc1ccc(-c2noc(COc3ccc(Cl)cc3)n2)cc1` is 4; for `CSc1ccccc1-c1nc(-c2cccnc2)no1` it is 4.
Turning to `CC(Oc1ccccc1)c1nc(-c2ccccn2)no1` (stereo not drawn), the “survival and reproduction score” value was 4.
Consider `COc1ccccc1NC(=O)CSc1nnc(-c2cccc3ccccc23)o1`, for which the “survival and reproduction score” value is 4.
As for `Cc1ccc(C(=O)CSc2nnc(-c3ccccc3)o2)cc1`, the “survival and reproduction score” value was 4.
Consider `Cc1ccc(NC(=O)CSc2nnc(-c3ccccc3)o2)c(C)c1`, for which the “survival and reproduction score” value is 4.
The figure for `Clc1ccc(SCc2nc(-c3cccnc3)no2)cc1` is 2.5.
Turning to `Cc1ccc(-c2noc(-c3ccccc3OCC(N)=O)n2)cc1`, the “survival and reproduction score” value is 4.
Consider `Cc1ccc(-c2noc(COc3ccccc3C)n2)cc1`, for which the “survival and reproduction score” value was 4.
The figure for `Cc1ccc(-c2noc(-c3ccc(C)cc3C)n2)cc1` is 4; for `Clc1ccc(-c2nc(-c3ccc4c(c3)OCO4)no2)cc1` it is 4; for `Brc1cccc(-c2nc(-c3ccccc3)no2)c1` it is 0 (active).
The figure for `Cc1nnc(CSc2nnc(-c3ccc(Cl)cc3)o2)o1` is 4.
As to `CCc1ccc(C(=O)Nc2ccccc2-c2nc(-c3cccnc3)no2)cc1`, the “survival and reproduction score” value is 4.
With `O=C(CSc1nnc(-c2ccc(Br)cc2)o1)N1CCCCCC1`, the “survival and reproduction score” value is 4.
On to `CC(=O)c1cccc(NC(=O)CSc2nnc(-c3ccccc3)o2)c1`, for which the “survival and reproduction score” value was 4.
Consider `COc1ccc(-c2noc(COc3ccc(Br)c(C)c3)n2)cc1`, for which the “survival and reproduction score” value is 4.
Consider `COc1ccc(CC(=O)Nc2ccc(-c3noc(-c4ccccc4Br)n3)cc2)cc1`, for which the “survival and reproduction score” value is 4.
The figure for `O=C(CSc1nnc(-c2ccccc2)o1)Nc1cccc(C(F)(F)F)c1` is 4.
The figure for `Cc1ccc(-c2noc(CSc3nc(C)cc(C)n3)n2)cc1` is 4.
The figure for `CCc1ccc(C(=O)Nc2ccccc2-c2nc(-c3ccncc3)no2)cc1` is 4.
Regarding `CC1CC(C)CN(C(=O)CSc2nnc(-c3cccc(Cl)c3)o2)C1` (stereo not drawn), the “survival and reproduction score” value is 4.
The figure for `COc1ccc(CC(=O)Nc2ccc(-c3noc(-c4ccc(F)cc4)n3)cc2)cc1` is 4; for `COc1cccc(-c2noc(COc3ccc(Br)cc3)n2)c1` it is 4; for `O=C(Nc1ccc(-c2noc(-c3ccc(Cl)cc3)n2)cc1)c1ccco1` it is 0 (active).
The figure for `COc1ccccc1-c1noc(-c2ccccc2F)n1` is 4.
For `Cc1cccc(-c2noc(-c3ccc4c(c3)OCO4)n2)c1`, the “survival and reproduction score” value is 4.
